Source: PubChem (Broad Institute)
Rows were chosen to be rich in hits. Some 3.1% of all compounds tested hit in one or more screens of this group.
ERAP1 HTS inh: inhibitors of human ERAP1 aminopeptidase; Q9NZ08; recombinant ERAP1, Leu-AMC fluorescence, 60 min; inhibition, % at 10.7 µM; 0.15% of 340,000 active; AID 652197;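 active means mean replicate inhibition of at least 30%, or all replicates individually reaching that 30% level; inactive means mean below 30% and not every replicate reaching it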
FGF22 binding: shifts melting point of recombinant human FGF22; Q9HCT0; recombinant FGF22 thermal shift, SYPRO orange fluorescence; percent of sucrose octasulfate shift, DMSO zero; activity (Tm shift, normalised), % at 9.99 µM; 1.5% of 340,000 active;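 active means mean Tm shift, scaled 0 neutral to 100 positive control, at about 1.3% or above, every replicate too, limit read from the data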
Target sequence (Q9HCT0 whole entry, looked up): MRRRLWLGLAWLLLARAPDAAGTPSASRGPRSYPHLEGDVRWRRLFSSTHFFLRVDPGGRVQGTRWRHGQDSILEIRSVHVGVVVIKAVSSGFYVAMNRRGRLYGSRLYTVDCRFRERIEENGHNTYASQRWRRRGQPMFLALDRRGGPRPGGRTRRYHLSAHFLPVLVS
CASP6 VEID inh: blocks human caspase-6 cleavage activity. inhibition, % at 12.5 µM. P55212. purified caspase-6, Z-VEID-R110 cleavage fluorescence. AID 686996. 0.53% of 350,000 active;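 active means mean inhibition across replicates at least about 35%, with every replicate also reaching that limit, limit read from the data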
SIRT5 inh: inhibitors of human sirtuin-5 desuccinylase; Purified SirT5, succinyl-peptide AMC, trypsin-coupled fluorescence; Q9NXA8; 1.1% of 330,000 active; AID 652115; inhibition, % at 15 µM; in the data active means inhibition above about 15%
Target sequence (Q9NXA8 whole entry, looked up): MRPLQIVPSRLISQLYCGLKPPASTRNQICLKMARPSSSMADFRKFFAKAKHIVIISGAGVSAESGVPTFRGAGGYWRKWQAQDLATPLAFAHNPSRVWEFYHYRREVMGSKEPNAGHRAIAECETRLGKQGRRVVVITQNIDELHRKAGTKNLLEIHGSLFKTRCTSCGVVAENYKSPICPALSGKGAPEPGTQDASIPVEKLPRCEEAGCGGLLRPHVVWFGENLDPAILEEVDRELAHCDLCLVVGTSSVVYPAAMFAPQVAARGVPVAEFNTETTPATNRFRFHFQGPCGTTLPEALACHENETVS
Large screens that a line does not name were inactive.

C=CCOc1c(OC)cc(/C=N/Nc2cccc(C(=O)O)c2)c(Br)c1Br	CASP6 VEID inh 43 (no result: SIRT5 inh)
Cc1ccc(NC(=O)CCNC(=O)c2ccc([N+](=O)[O-])cc2)cc1S(=O)(=O)N(C)C	none
CC1(Cc2ccc(C(F)(F)F)nc2)C(=O)Nc2cc(-c3ccccc3Cl)ccc21 (stereo not given)	FGF22 binding 43 (no result: SIRT5 inh)
C[C@@H]1CN([C@H](C)CO)C(=O)c2cccc(NS(=O)(=O)c3ccccc3)c2O[C@@H]1CN(C)S(=O)(=O)c1cccs1	none
CN(CCC#N)c1ccc(C=C(C#N)c2ccc(Br)cc2)cc1	FGF22 binding 44 (no result: SIRT5 inh)
Cc1nn(-c2ccccn2)c2c1C(=O)CC(C)(C)C2N=[N+]=[N-] (stereo not given)	FGF22 binding 43 (no result: SIRT5 inh)
CC12CCC3c4ccccc4CCC3(CO1)C2 (stereo not given)	FGF22 binding 43 (no result: SIRT5 inh)
C[C@H]1CCCCO[C@H](CN(C)C(=O)C2CCCCC2)[C@@H](C)CN([C@@H](C)CO)C(=O)c2cc(NS(=O)(=O)c3ccc(F)cc3)ccc2O1	none
CCN1C(=O)C(C)C=C(C)C=C1C (stereo not given)	FGF22 binding 44 (no result: SIRT5 inh)
C[C@@H]1CCCCO[C@H](CN(C)S(=O)(=O)c2ccc(Cl)cc2)[C@H](C)CN([C@@H](C)CO)C(=O)c2cc(NS(=O)(=O)c3ccc(F)cc3)ccc2O1	SIRT5 inh 22
O=C(C[C@H]1CC[C@H]2[C@@H](COC[C@H](O)CN2CCc2ccccc2)O1)NCc1ccccc1	none
O=C(Nc1ccccc1)c1ccc(NCCN2C(=O)CCC2=O)c([N+](=O)[O-])c1	none
COc1cccc(C#Cc2ccc3c(c2)[C@@H]2[C@@H](CCN2C(=O)CC2CC2)[C@H](CO)N3)c1	none (no result: FGF22 binding)
O=S(=O)(c1ccc(F)cc1)N1CCCCN2[C@H](C1)[C@@H](c1ccc(C#CC3CCCC3)cc1)[C@@H]2CO	none
CO[C@@H]1CN(C)C(=O)c2ccc(NC(=O)c3ccc(F)cc3)cc2OC[C@@H](C)N(C(C)=O)C[C@@H]1C	none (no result: ERAP1 HTS inh, CASP6 VEID inh)
O=C(COC(=O)/C=C/c1ccco1)Nc1ncc(C(F)(F)F)cc1Cl	CASP6 VEID inh 53 (no result: SIRT5 inh)
COc1ccc(CN(C)C[C@H]2Oc3c(NC(=O)CCCCCC(=O)Nc4ccccc4N)cccc3C(=O)N([C@H](C)CO)C[C@@H]2C)cc1	none
Cc1sc2ccccc2c1CNC[C@H]1O[C@@H](n2cnc(C(N)=O)n2)[C@H](O)[C@@H]1O	FGF22 binding 44 (no result: SIRT5 inh)
C[C@@H]1CN([C@@H](C)CO)S(=O)(=O)c2ccc(C#CC(C)(C)O)cc2O[C@H]1CN(C)Cc1ccc(F)cc1	SIRT5 inh 17.8
CCc1cccc2c(C(=O)C(F)(F)F)cn(CC(=O)NCC3CCCO3)c12 (stereo not given)	none
O=C1N=C(N2CCOCC2)S/C1=C\c1cccs1	none
COc1ccccc1OCCNC(=O)C1CCCCC1	ERAP1 HTS inh 32
COc1ccc(CNC(=O)CCn2ccc3cc(S(=O)(=O)N4CCCC4)ccc32)cc1	SIRT5 inh 34
C[C@H](O)C#Cc1ccc2c(c1)O[C@H](CN(C)Cc1ccc(-c3ccccc3)cc1)[C@H](C)CN([C@@H](C)CO)S2(=O)=O	SIRT5 inh 27.2
O=C(C[C@H]1C=C[C@@H](NC(=O)C2CCC2)[C@@H](CO)O1)NCC1CC1	none
C[C@@H]1CN([C@@H](C)CO)S(=O)(=O)c2ccc(C#CC(C)(C)O)cc2O[C@H]1CN(C)Cc1ccc(-c2ccccc2)cc1	none
N#Cc1cccnc1Nc1ccc(Cl)cc1	FGF22 binding 43
COc1cccc(S(=O)(=O)N2C[C@H](O)COC[C@H]3O[C@H](CC(=O)N4CCCCC4)CC[C@@H]32)c1	none
Clc1cc2cccnc2c2ncccc12	none
CCOC(=O)C1(C)CCCN(C(=O)c2ccccc2)C1 (stereo not given)	none
CCCCNC(=O)c1nc(C2CCN(S(=O)(=O)c3ccccc3)CC2)oc1-c1cccc(C(F)(F)F)c1	none
CC(C)(C)OC(=O)N1CCCC(C(=O)Nc2cccc(C(=O)NCCCCc3ccccc3)c2)C1 (stereo not given)	SIRT5 inh 16.5
O=C(NCC(c1ccco1)N1CCc2ccccc21)c1ccc([N+](=O)[O-])cc1 (stereo not given)	CASP6 VEID inh 72 (no result: FGF22 binding)
Cc1cc(CN(C)C(=O)c2ccc(OC3CCN(Cc4ccccn4)CC3)cc2)on1	none
C[C@@H]1CN([C@@H](C)CO)C(=O)c2cccc(NC(=O)Nc3ccc(F)cc3)c2O[C@H]1CN(C)C(=O)NC1CCCCC1	none
NC(=O)c1c(NC(=O)C2CC=CCC2C(=O)O)sc2c1CCCCC2 (stereo not given)	CASP6 VEID inh 52
NC(=O)CNc1ncc(C(F)(F)F)cc1Cl	none
C[C@@H](NC(=O)C[C@H]1C[C@@H]2c3cc(NC(=O)Nc4ccccc4F)ccc3O[C@@H]2[C@@H](CO)O1)c1ccccc1	none
C[C@H](CO)N1C[C@H](C)[C@@H](CN(C)C(=O)Nc2ccc(C(F)(F)F)cc2)Oc2c(NS(=O)(=O)c3ccc(Cl)cc3)cccc2C1=O	none
COc1ccccc1-c1ccc2c(c1)O[C@@H](CN(C)S(=O)(=O)c1ccccc1)[C@H](C)CN([C@H](C)CO)S2(=O)=O	SIRT5 inh 19.0
CC1=C/C(=C(\c2cc(C)c(O)c(Br)c2)c2ccccc2S(=O)(=O)O)C=C(Br)C1=O	SIRT5 inh 16
COCCSc1nc(N)c(NC(=O)c2ccc(OC)cc2)c(=O)[nH]1	FGF22 binding 43.0
Cn1cc(CNCc2cnc3ccccn23)c(-c2ccc(Oc3ccccc3)cc2)n1	FGF22 binding 44
CC1CCCC(C)N1C(=C(Cl)Cl)C(=C1SCCS1)[N+](=O)[O-] (stereo not given)	FGF22 binding 43
Cc1ccc(-c2ccc([C@@H]3[C@@H](CO)N4CCCCN(S(=O)(=O)c5cccc(C)c5)C[C@@H]34)cc2)cc1	SIRT5 inh 16.6
Cc1ccc(OCC(=O)Nc2nnc(C3CCCO3)s2)c(Br)c1 (stereo not given)	FGF22 binding 44
Cc1ncc([N+](=O)[O-])n1CC(=O)Nc1ccccc1	FGF22 binding 43
CC1(C)C(=O)Nc2ccccc2N1C(=O)COC(=O)c1ccc([N+](=O)[O-])o1	CASP6 VEID inh 47
Cc1noc(C)c1NC(=O)N(C)C[C@@H]1OCc2cn(nn2)CCCC(=O)N([C@@H](C)CO)C[C@H]1C	none
CCCNC(=O)[C@H]1N[C@H]2c3ccc(C4=CCCCC4)c(=O)n3C[C@H]2[C@@H]1CO	SIRT5 inh 17
S=C(Nc1ccc(Cl)cc1)Nc1cccc2cnccc12	none
O=C(C1CCCC1)N1[C@@H](CO)[C@@H]2c3ccccc3N(S(=O)(=O)c3ccccc3)C[C@@H]21	none
CCCCOc1ccc(C(=O)N/C(=C/c2cccc([N+](=O)[O-])c2)C(=O)O)cc1	FGF22 binding 51.8
COc1ccc(NC(=O)CN2CCc3ccccc3C2)c(OC)c1	none
COc1ccc(S(=O)(=O)Nc2ccc3c(c2)C(=O)N([C@H](C)CO)C[C@H](C)[C@H](CN(C)S(=O)(=O)c2cccs2)OCCCC[C@@H](C)O3)cc1	none
Cc1cc(C)c2nc(C)cc(N/N=C/c3ccc(O)cc3)c2c1	none
Cc1cc(NC2=CC(=O)C(=O)c3ccccc32)no1	CASP6 VEID inh 48
CS(=O)(=O)N1CCN(c2ccc(NC(=S)NC(=O)c3cccs3)cc2)CC1	FGF22 binding 43.9
O=C(N[C@H]1CC[C@@H](CCNC(=O)C2CCC2)O[C@H]1CO)c1ccccn1	none
CO[C@@H]1CN(C)C(=O)c2ccc(NC(=O)C3CCCC3)cc2OC[C@H](C)N(CC2CC2)C[C@H]1C	none
O=C(N/N=C/c1cccs1)c1ccc2ccccc2c1	none
Cc1cc(C)c(C#N)c(N2CCCC2)n1	none (no result: FGF22 binding)
COc1cccc(CNC(=O)C[C@@H]2CC[C@H]3[C@@H](COc4ccc(NC(C)=O)cc4C(=O)N3C)O2)c1	none (no result: ERAP1 HTS inh, CASP6 VEID inh, SIRT5 inh)
O=C([C@@H]1[C@@H](CO)[C@@H]2Cn3c(cccc3=O)[C@H]1N2)N1CCc2ccccc2C1	none
